L3MBTL1 block – L3MBTL1 (human) inhibition. Potency, µM (doses to about 57.1 µM), inactives show at the highest dose activity, negative = inhibition, hits mostly inhibitors. AID 485360. AlphaScreen L3MBTL1–H3K9me1 peptide binding. hit rate 0.66% among 230,000; note: % is set by controls: 0 for no effect and ±100 for the full control effect; nearly all actives have a fitted effect of over 60% in size
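Read-out is AlphaScreen signal from streptavidin donor and nickel chelate acceptor beads (10 ug/mL final each) bridging L3MBTL1 (50 nM) and biotinylated K9-monomethylated H3(1-15) peptide (75 nM), after 30 min compound exposure at room temperature.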
HP1b chromo inh – HP1-beta chromodomain-methylated histone interaction inhibition; AlphaScreen HP1-beta / biotin-H3K9me3 peptide binding; Potency, µM (top dose mostly 114 µM), for inactives: at the top dose activity change, negative = inhibition, usual class: inhibitors; hit rate 0.56% among 390,000; P83916; AID 540317; note: nearly all actives have a fitted effect of over 70% in size
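HP1-beta protein (50 nM final) preincubated 30 min at room temperature with biotinylated H3(1-18)K9me3 peptide (50 nM) in PBS pH 7.4, 0.01% Tween-20, then compound added for 30 min. AlphaScreen streptavidin donor/nickel chelate acceptor beads (10 ug/mL final), 30 min dark, luminescence read.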
G9a inh – G9a (human) methyltransferase inhibition; AID 504332; Q96KQ7; G9a H3K9 monomethylation, AlphaScreen, 2 h; hit rate 8.8% among 350,000; Potency, µM (top dose mostly 102 µM), for inactives: top-dose activity, negative = inhibition, actives largely listed as inhibitors; note: % is set by controls: 0 for no effect and ±100 for the full control effect; nearly all actives have a fitted effect of over 75% in size
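G9a (20 nM) preincubated 15 min RT with compounds, then 500 nM biotinylated H3K9 peptide and 20 uM SAM added; 2 h RT reaction. Monomethyl-H3K9 product detected by AlphaScreen with anti-H3K9me1 antibody, streptavidin donor and anti-rabbit IgG acceptor beads.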
JMJD2A Tudor – JMJD2A Tudor domain (human) inhibition | O75164 | AlphaScreen JMJD2A-Tudor / H3K4me3 peptide binding | Potency, µM (titrated, usually from 114 µM), without a hit: top-dose activity change, negative = inhibition, hits mostly inhibitors | hit rate 4.4% among 390,000 | AID 504339; note: % is set by controls: 0 for no effect and ±100 for the full control effect; nearly all actives have a fitted effect of over 50% in size
Target sequence (O75164 whole entry, looked up, the tested form may be a part): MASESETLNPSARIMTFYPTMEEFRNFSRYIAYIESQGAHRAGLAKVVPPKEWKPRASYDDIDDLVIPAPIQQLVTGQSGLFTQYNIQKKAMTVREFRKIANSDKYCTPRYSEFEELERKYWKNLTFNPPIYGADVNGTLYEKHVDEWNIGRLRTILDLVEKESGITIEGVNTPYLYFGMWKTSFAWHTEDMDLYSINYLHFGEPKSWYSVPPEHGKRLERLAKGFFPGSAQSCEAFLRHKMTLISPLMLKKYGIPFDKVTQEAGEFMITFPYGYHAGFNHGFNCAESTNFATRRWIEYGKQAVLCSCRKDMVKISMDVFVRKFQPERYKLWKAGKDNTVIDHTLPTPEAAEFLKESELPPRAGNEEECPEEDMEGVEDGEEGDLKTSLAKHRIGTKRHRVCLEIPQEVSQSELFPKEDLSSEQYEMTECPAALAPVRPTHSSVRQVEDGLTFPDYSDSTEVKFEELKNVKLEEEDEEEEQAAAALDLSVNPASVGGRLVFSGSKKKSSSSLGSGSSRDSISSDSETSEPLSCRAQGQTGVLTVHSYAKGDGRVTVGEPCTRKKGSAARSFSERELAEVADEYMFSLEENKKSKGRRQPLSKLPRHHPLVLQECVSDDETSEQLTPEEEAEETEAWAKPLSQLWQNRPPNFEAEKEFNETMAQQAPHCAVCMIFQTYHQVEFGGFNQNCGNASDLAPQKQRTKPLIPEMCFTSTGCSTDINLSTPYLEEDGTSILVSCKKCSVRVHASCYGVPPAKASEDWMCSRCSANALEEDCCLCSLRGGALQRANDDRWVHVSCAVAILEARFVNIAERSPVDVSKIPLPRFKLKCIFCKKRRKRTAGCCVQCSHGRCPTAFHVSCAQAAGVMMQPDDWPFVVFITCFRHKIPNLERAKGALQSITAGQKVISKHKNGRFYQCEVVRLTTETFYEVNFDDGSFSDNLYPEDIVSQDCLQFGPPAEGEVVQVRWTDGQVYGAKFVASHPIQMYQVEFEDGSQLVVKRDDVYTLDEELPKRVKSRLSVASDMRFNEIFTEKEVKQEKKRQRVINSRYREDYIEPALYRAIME
BAZ2B block – BAZ2B (human) inhibition. Q9UIF8. Potency, µM (top dose mostly 114 µM), without a hit: top-dose activity change, negative = inhibition, hits mostly inhibitors. AlphaScreen BAZ2B-H3K14Ac peptide displacement. hit rate 4.4% among 360,000; note: % is set by controls: 0 for no effect and ±100 for the full control effect; nearly all actives have a fitted effect of over 60% in size
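Protein-peptide AlphaScreen: BAZ2B 50 nM, b-H3K14Ac 50 nM, 1x PBS pH 7.4 + 0.01% Tween-20. Preincubation 30 min RT; cpd 30 min RT (top 110 uM); beads 20 min RT, light-protected.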
* hit, by the source's call; ? = inconclusive; . = no result shown; [ ] = another dose, or the depositor's remark. Compounds with a hit are over-represented: about 11% of the library has one in this group of screens. Calls come from the whole dose curve; as a rule, active = well fitted inhibition curve with a large enough effect; inconclusive = small, poorly fitted or top-dose-only effect; inactive = no such curve, though single readings can be large or run the other way. Potency is the fitted concentration of half-maximal effect.

SMILES	L3MBTL1 block	HP1b chromo inh	G9a inh	JMJD2A Tudor	BAZ2B block
COc1ccccc1CNS(=O)(=O)c1cc(Br)cc2c1N(C(=O)C1CC1)CC2	.	13.5%	7.3%[59 µM]	-18.8%	3.7%
CCC(/C=C1\Sc2ccc(OC)cc2N1CC)=C\c1sc2ccc(OC)cc2[n+]1CCCS(=O)(=O)[O-]	.	-21.4%	20µM*	?	22.4µM*
CCOC(=O)C[n+]1c(C)sc2ccc(OC)cc21	1.5%	?	1.26µM*	50.1µM*	?
Cc1ccc(/C=N/n2c(-c3ccccc3)n[nH]c2=S)cc1	-8.5%	31.3%	1.12µM*	79.4µM*	-28.2%
COc1ccc(S(=O)(=O)NCC(c2ccco2)N2CCN(c3ccccc3F)CC2)cc1C (stereo not given)	.	25.7%	1.3%[59 µM]	-9.4%	1.3%
CCOc1ccc(NC(=O)CN(C)C(=O)c2cc3c(s2)CCC(C)C3)cc1OCC (stereo not given)	-4.2%	6.1%	9.9%[12.7 µM]	?	-12.9%
COc1ccc(NC(=O)N/C=C/c2ccco2)cc1	?	-16.5%	10µM*	?	?
O=C(Nc1cccc(C(F)(F)F)c1)c1cccnc1N1CCN(c2ccccc2)CC1	.	14.2%	?	79.4µM*	50.1µM*
COC(=O)[C@@]1(Cc2ccc(F)cc2)[C@H]2c3cc(C(=O)N(C)C)n(C[C@H](O)CO)c3C[C@H]2CN1C(=O)c1ccccc1	-9.5%	22.0%	-17.5%	-18.3%	-37.0%
Cc1cccc(NC(=O)CSc2nnc(NC(=O)CN3CCCCC3)s2)c1	2.7%	.	16.2%[59 µM]	.	3.8%
CCCOc1ccc(N2C(=O)C3ON(c4ccccc4)C(c4ccc(O)c(OC)c4)C3C2=O)cc1 (stereo not given)	.	18.6%	50.1µM*	-24.7%	-19.1%
CC(=O)c1ccc(-c2csc3ncnc(Sc4nnnn4C)c23)cc1	.	.	.	-19.9%	.
CCOc1ccccc1NC(=O)N(Cc1ccc(C)o1)C1CCN(C(C)=O)CC1	.	2.2%	-7.5%[59 µM]	-23.1%	-20.8%
N#CC1=C(S)N(c2ccccc2)C2(CCCCC2)NC1=O	-0.6%	31.3%	?	-12.5%	?
Cc1c(N=C(N)/N=C(\N)Nc2ccc(Br)cc2)c(=O)n(-c2ccccc2)n1C	8.4%	13.1%	42.6%[59 µM]	31.6µM*	14.3%
Cc1ccc(/C=N/Nc2cccc3cccnc23)c(O)c1	-4.7%	18.9%	17.8µM*	?	-0.3%
CCOc1ccc(NC(=O)CN2CCN(c3ccc(F)cc3)CC2)cc1	.	11.3%	14.6%	?	-22.8%
CCCN1CNc2c(c(=O)[nH]c(=S)n2CCc2ccccc2Cl)C1	.	37.2%	.	-12.2%	.
O=C(N/N=C\c1ccc(F)cc1)c1csnn1	-0.7%	21.6%	1.58µM*	-18.6%	-15.4%
COC(=O)C1=COC(OC2OC(CO)C(O)C(O)C2O)C2C1C=CC2(O)CO (stereo not given)	.	20µM*	0.6%[12.7 µM]	35.5µM*	28.2µM*
Cc1cc(C)n(CC(=O)Nc2ccc(F)c(F)c2)c(=O)c1C#N	.	15.5%	16.9%[59 µM]	-9.6%	-7.9%
CN(C)CCN=Cc1c(O)n(Cc2ccc3c(c2)OCO3)c(=O)c2ccccc12	.	-27.9%	50.1µM*	?	?
Cc1ccc2c(c1)-c1onc(C(=O)N(C)c3ccc(F)cc3)c1CO2	.	28.2%	8.7%[59 µM]	-13.2%	2.1%
Cc1ccc(C(=O)Cn2c3c(sc2=N)CCCC3)cc1	.	.	-41.0%[59 µM]	.	.
CSc1ccc(CCNC(=O)Cn2nc(C)n3c(cc4sccc43)c2=O)cc1	.	24.0%	7.0%[59 µM]	-8.7%	1.2%
SMILES	L3MBTL1 block	HP1b chromo inh	G9a inh	JMJD2A Tudor	BAZ2B block
Cc1ccc(NC(=O)C2CCC(CNS(=O)(=O)c3csc(C(N)=O)c3)CC2)cc1Cl (stereo not given)	.	17.1%	8.1%[59 µM]	1.9%	2.7%
Cc1ccc(SCc2nc3ncccn3c2Br)cc1	3.4%	28.8%	-0.3%[12.7 µM]	-1.4%	9.4%
CCC(Oc1ccc(F)cc1)C(=O)Nc1nc(-c2ccc(F)cc2)ns1 (stereo not given)	.	86.5%	46.9%[59 µM]	13.5%	28.6%
O=C(/C=C/c1ccco1)c1ccc(NC(=O)C23CC4CC(CC(C4)C2)C3)cc1	22.4µM*	?	4.47µM*	?	35.5µM*
Cc1ccc(NC(=O)CCC(=O)N2Cc3ccccc3Oc3ncccc32)cc1	.	19.3%	3.8%[59 µM]	2.3%	12.8%[57.1 µM]
O=C(CCN1CCc2ccccc2C(c2ccccc2)C1)c1ccc2c(c1)OCCO2 (stereo not given)	.	-12.7%	?	?	?
Nn1c(C2COc3ccccc3O2)n[nH]c1=S (stereo not given)	-8.6%	-16.8%	2.82µM*	8.91µM*	?
Cc1ccc(OC(=O)c2ccc3c(=O)n4c(nc3c2)CCC4)cc1	-6.0%	18.6%	-7.9%	-26.2%	?
CCC1(C)CC(=O)N(c2ccc(C(=O)O)c(O)c2)C1=O (stereo not given)	3.2%	15.9%	50.1µM*	-34.9%	-35.7%
CCS(=O)(=O)c1ccccc1C(=O)NC1CCCc2ccccc21 (stereo not given)	.	-2.4%	39.8µM*	-6.4%	-1.2%
CC(C)CCN1NC2(CCCC(C)C2)NC1=S (stereo not given)	1.5%	34.4%	22.4µM*	-5.0%	-17.1%
Cc1cc(NC(=O)CN2C(=O)CSc3ccc(S(=O)(=O)N(C)C)cc32)ccc1Br	.	55.7%	-4.2%[59 µM]	-15.6%	0.5%
S=C(NN=C(c1ccccc1)c1ccccn1)N(Cc1ccccn1)Cc1ccccn1	.	?	.	12.6µM*	.
C/C(=N\NC(=O)c1cccs1)c1cccnc1	.	-10.2%	-8.0%	17.8µM*	.
CN1C2CCC1/C(=C\c1ccccc1F)C(=O)/C2=C/c1ccccc1F	8.1%	-9.9%	50.1µM*	-19.9%	-34.2%
COc1ccc(CCNc2nc(C)c(C(C)=O)s2)cc1OC	.	?	3.98µM*	?	?
Cc1cc(/C=N/NC(=O)C(O)(c2ccccc2)c2ccccc2)c(C)n1-c1ccccc1	-14.8%	17.3%	?	?	?
CCc1nn2c(=O)c(S(=O)(=O)Nc3ccc(C)c(C)c3)c(C)nc2s1	.	3.8%	?	-12.7%	?
COC(=O)[C@H]1Cc2c([nH]c3ccccc23)[C@H](c2ccccc2)N1	.	12.5%	20.5%	-11.0%	-16.2%
COc1ccc(OC)c2c1C(=O)C(Cl)=C(Cl)C2=O	0.0%	2.24µM*	.	0.891µM*	44.7µM*
Cc1ccc(CN2CCc3[nH]c(=S)[nH]c(=O)c3C2)cc1	.	18.9%[57 µM]	?	-12.2%	-13.4%
COc1ccc(/C=C/C(=O)Nc2ccc3nc4c(c(Nc5ccc(OC)c(OC)c5)c3c2)CCCC4)cc1	.	?	8.91µM*	22.4µM*	8.91µM*
COc1ccc(NC(=O)CSc2nc(-c3ccc(OC)c(OC)c3)[nH]c2-c2ccc(C)cc2)cc1	.	47.3%	14.0%[59 µM]	-23.3%	12.2%
CCCC(C)C(=O)Nc1nc(C)c(-c2csc(Nc3cc(OC)ccc3OC)n2)s1 (stereo not given)	-21.3%	-6.2%	14.1µM*	?	?
COc1cc(/C=C2\SC(=S)N(CCC(=O)Nc3ccccn3)C2=O)cc(OC)c1OC	.	-20.1%	7.94µM*	-21.5%[57.1 µM]	-20.4%
CN(CCc1ccc(Cl)c(Cl)c1)CC(O)COc1ccc(NS(C)(=O)=O)cc1 (stereo not given)	.	.	-0.1%[59 µM]	.	.
C(=C\c1ccccc1)/CN1CCN(C(c2ccccc2)c2ccccc2)CC1	-5.4%	17.1%	-44.9%	-21.6%	?
O=C(Nc1nc(-c2ccc(Cl)cc2)cs1)c1cccnc1	.	?	39.8µM*	-22.1%[11.4 µM]	-7.7%
